PubChem BioAssay (NCI)
Where “and” joins values, the source holds several entries; their conditions need not be identical. Identical values can stand only once. This is part of a sample that, as a whole, favours compounds with a hit. Of some 83,000 tested, about 20% had one in any assay.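 Single-concentration screen, 48 h exposure, 96-well plates. Endpoint: percent growth. Below 10 = active.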 Calls of active or inactive are those of the source.

Assays:
Assay in all cases: NCI-60 one-dose screen, 48 h (100 = growth as untreated, 0 = no growth, -100 = all killed)
[1] = system: SK-MEL-2 melanoma; settings: 10 µM unless noted
[2] = system: EKVX NSCLC; settings: 10 µM unless noted
[3] = system: SN12C renal; settings: 10 µM unless noted
[4] = system: UO-31 renal; settings: 10 µM unless noted
[5] = system: TK-10 renal
[6] = system: ACHN renal; settings: 10 µM unless noted
[7] = system: CAKI-1 renal; settings: 10 µM unless noted
[8] = system: A498 renal; settings: 10 µM unless noted
[9] = system: CCRF-CEM leukemia; settings: 10 µM unless noted
[10] = system: MOLT-4 leukemia; settings: 10 µM unless noted

| Structure (SMILES) | growth [1] | growth [2] | growth [3] | growth [4] | growth ([5]; 10 µM unless noted) | growth [6] | growth [7] | growth [8] | growth [9] | growth [10] | growth ([5]; 10 µM) | growth ([5]; 250 µM) | growth ([5]; 100 µM) |
| --- | --- | --- | --- | --- | --- | --- | --- | --- | --- | --- | --- | --- | --- |
| CCN(CC)CCNC(=O)c1ccc(NCN2C(=O)NC(c3ccccc3)(c3ccccc3)C2=O)cc1 | 106% (inactive) and 112% (inactive) | 90.6% (inactive) and 95.3% (inactive) | 107% (inactive) and 105% (inactive) | 86.6% (inactive) and 67.1% (inactive) | 115% (inactive) and 114% (inactive) | 107% (inactive) and 104% (inactive) | 90.5% (inactive) and 88.1% (inactive) | 81.1% (inactive) and 205% (inactive) | 101% (inactive) |  |  |  |  |
| Cc1cc(NC(=O)NC(=O)c2ccccc2N(C)C)ccc1Oc1ncc(Br)cn1 | 48% (inactive) and 60.5% (inactive) | 47.7% (inactive) and 42.5% (inactive) | 51.6% (inactive) and 51.3% (inactive) | 24.2% (inactive) and 56.1% (inactive) | 36.5% (inactive) and 63.1% (inactive) | -17% (active) and 56.7% (inactive) | 25.9% (inactive) and 38.2% (inactive) | 15.2% (inactive) and 10.6% (inactive) | 4.54% (active) and 17.5% (inactive) | 19.5% (inactive) and 26.5% (inactive) |  |  |  |
| Cc1cnc(N)s1 | 102% (inactive) | 94.2% (inactive) | 97.2% (inactive) | 81.6% (inactive) | 114% (inactive) | 96.2% (inactive) | 96.9% (inactive) | 103% (inactive) | 99.4% (inactive) |  |  |  |  |
| Nc1nc(=S)c2[nH]cnc2[nH]1 | 29.7% (inactive) and 42.5% (inactive) | 44.6% (inactive) and 36.6% (inactive) | 29.5% (inactive) and 29.9% (inactive) | 16.4% (inactive) and 28.5% (inactive) |  | 18.7% (inactive) and 20.5% (inactive) | 4.02% (active) and 14.2% (inactive) | 32% (inactive) | 7.32% (active) and 0.0411% (active) | 10.1% (inactive) and 0.426% (active) | 10.3% (inactive) and 31.3% (inactive) | -17% (active) and -85.4% (active) |  |
| CCC(=O)Oc1ccc(OCc2ccccc2)cc1 | 123% (inactive) | 97.2% (inactive) and 105% (inactive) | 110% (inactive) and 81.6% (inactive) | 45.6% (inactive) and 30.4% (inactive) | 92.1% (inactive) | 18.4% (inactive) and 13.3% (inactive) | 61.2% (inactive) and 3.23% (active) | 120% (inactive) and 93.1% (inactive) | 62.9% (inactive) and 63.6% (inactive) |  |  |  |  |
| CCCCCCC(C)CC1=C(O)c2ccccc2C(=O)C1=O (configuration not stated) | 68.9% (inactive) | 62% (inactive) | 46.6% (inactive) | 42.7% (inactive) | 60.5% (inactive) | 37.5% (inactive) | 39.7% (inactive) | 54.3% (inactive) | 33.3% (inactive) | 26.6% (inactive) |  |  |  |
| C#CCOC(=O)C(N)CS (configuration not stated) | 115% (inactive) | 92.9% (inactive) | 87.2% (inactive) | 82.5% (inactive) |  | 98.8% (inactive) | 99.9% (inactive) | 128% (inactive) | 107% (inactive) | 108% (inactive) | 107% (inactive) |  | 103% (inactive) and 107% (inactive) |
| CCn1c2ccc(N(C)C)cc2c2cc(N(C)C)ccc21 | 104% (inactive) | 88% (inactive) | 104% (inactive) | 94.5% (inactive) | 118% (inactive) | 99.9% (inactive) | 98.4% (inactive) | 86.2% (inactive) | 85.5% (inactive) |  |  |  |  |
| O=C1C(=O)c2ccccc2C(O)=C1CC=C(Cl)Cl | 89.2% (inactive) and 77.8% (inactive) | 75.8% (inactive) | 68.8% (inactive) and 66.9% (inactive) | 55% (inactive) and 47.8% (inactive) | 75.8% (inactive) and 69.5% (inactive) | 52.6% (inactive) and 65% (inactive) | 39.4% (inactive) and 30.8% (inactive) | 81% (inactive) and 82.9% (inactive) | 44% (inactive) and 39.3% (inactive) |  |  |  |  |
| COc1ccc(/C=N/Nc2nc3ccccc3s2)cc1 | 117% (inactive) | 67.4% (inactive) | 89% (inactive) | 62.6% (inactive) | 112% (inactive) | 90.6% (inactive) | 79.9% (inactive) | 115% (inactive) | 34.7% (inactive) |  |  |  |  |
| CC(C)(C)C1CCC(=NO)CC1 (configuration not stated) | 94.5% (inactive) | 102% (inactive) | 103% (inactive) | 71.7% (inactive) | 108% (inactive) | 105% (inactive) | 97.2% (inactive) | 97.4% (inactive) | 99.8% (inactive) |  |  |  |  |
| CC(O)CCNC(c1ccccc1)C(O)c1ccccc1 (configuration not stated) | 99.4% (inactive) | 115% (inactive) | 108% (inactive) | 92.9% (inactive) | 106% (inactive) | 109% (inactive) | 104% (inactive) | 103% (inactive) | 93.7% (inactive) |  |  |  |  |
| COc1ccc(C(=O)C(O)c2ccc(OC)cc2)cc1 (configuration not stated) | 111% (inactive) and 108% (inactive) | 107% (inactive) and 110% (inactive) | 113% (inactive) and 112% (inactive) | 89.1% (inactive) and 90.7% (inactive) | 102% (inactive) and 107% (inactive) | 109% (inactive) and 112% (inactive) | 104% (inactive) and 100% (inactive) | 97.4% (inactive) and 104% (inactive) | 108% (inactive) and 105% (inactive) |  |  |  |  |
| COCCCNC1=C(C#N)C(=O)NC(c2cccs2)S1 (configuration not stated) | 119% (inactive) | 84% (inactive) | 93% (inactive) | 76.3% (inactive) | 92.5% (inactive) | 97.5% (inactive) | 92.7% (inactive) | 133% (inactive) | 114% (inactive) | 172% (inactive) |  |  |  |
| COC(=O)c1nc(=S)[nH]c(C(=O)OC)c1C(=O)c1ccc(OC)cc1 | 104% (inactive) | 107% (inactive) | 98.5% (inactive) | 86.8% (inactive) | 110% (inactive) | 105% (inactive) | 94.5% (inactive) | 116% (inactive) | 101% (inactive) |  |  |  |  |
| CC(=O)Nc1ccc2oc(=O)ccc2c1 | 101% (inactive) | 94.6% (inactive) | 95.6% (inactive) | 91.3% (inactive) | 111% (inactive) | 113% (inactive) | 88.1% (inactive) | 89.9% (inactive) | 109% (inactive) | 98.6% (inactive) |  |  |  |
| NC(=O)Cc1nc(O)cc(=O)[nH]1 | 102% (inactive) | 103% (inactive) | 96.2% (inactive) | 95.4% (inactive) | 94% (inactive) | 107% (inactive) | 99.2% (inactive) | 85.6% (inactive) | 88.3% (inactive) | 95.6% (inactive) |  |  |  |
| CCCCCCCCCCCCCCCCC(=O)O | 103% (inactive) | 106% (inactive) | 103% (inactive) | 85.7% (inactive) | 86.6% (inactive) | 112% (inactive) | 104% (inactive) | 115% (inactive) | 91.5% (inactive) | 95% (inactive) |  |  |  |
| COC(=O)c1nc(N)nc(C(=O)OC)c1C(=O)c1ccc(F)cc1 | 105% (inactive) | 104% (inactive) | 103% (inactive) | 92.4% (inactive) | 109% (inactive) | 116% (inactive) | 96.1% (inactive) | 120% (inactive) | 106% (inactive) | 156% (inactive) |  |  |  |
| CSc1nc(N)c(N)c(N)n1 | 104% (inactive) | 105% (inactive) | 99.4% (inactive) | 93% (inactive) | 111% (inactive) | 110% (inactive) | 97.8% (inactive) | 94.5% (inactive) | 64.7% (inactive) | 83% (inactive) |  |  |  |
| COC(=O)c1cc(C(=O)OC)cc([N+](=O)[O-])c1 | 109% (inactive) | 105% (inactive) | 111% (inactive) | 83.6% (inactive) | 110% (inactive) | 106% (inactive) | 109% (inactive) | 93.8% (inactive) | 102% (inactive) | 71% (inactive) |  |  |  |
| CC1(C)CC(=O)NC1=O | 99.2% (inactive) | 103% (inactive) | 101% (inactive) | 87.1% (inactive) | 91.8% (inactive) | 98.2% (inactive) | 93.5% (inactive) | 81.5% (inactive) | 95.6% (inactive) | 107% (inactive) |  |  |  |
| CC1=CC(=O)c2cccc(NC3=NCCO3)c21 | 93.8% (inactive) | 98.9% (inactive) | 95.1% (inactive) | 86.5% (inactive) | 98.3% (inactive) | 98.7% (inactive) | 94.2% (inactive) | 110% (inactive) | 108% (inactive) | 111% (inactive) |  |  |  |
| CCOC(=O)CN1CCC(C(=O)OCC)CC1 | 111% (inactive) | 127% (inactive) | 99.7% (inactive) | 94.9% (inactive) | 106% (inactive) | 111% (inactive) | 116% (inactive) | 91.5% (inactive) | 89.5% (inactive) | 106% (inactive) |  |  |  |
